Laboratory results taken from a collection of fitness landscapes (doi:10.1016/j.celrep.2020.107928).
Whole data set: some 81,000 sequences, median “one-hybrid fitness for binding NBS DNA” near -0.1, cut for the highest 2% near 0.36. Only a selection was taken, and the highest values are over-represented in it overall.

B1: Caulobacter ParB omega fusion; a variant is named by its letters at X, in order, B8GW30 (parent)
chain: MESVVVGEPGMSEGRRGLGRGLSALLGEVDAAPAQAPGEQLGGSREAPIEILQRNPDQPRRTFREEDLEDLSNSIREKGVLQPILVRPSPDTAGEYQIVAGERAWRAAQRAGLKTVPIMVRELDDLAVLEIGIIENVQRADLNVLEEALSYKVLMEKFERTQENIAQTIGKSXSHVANXMRLLXLPDEVQSYLVSGELTAXHARAIAAAADPVALAKQIIEGGLSVRETEALARKAPNLSAGKSKGGRPPRVKDTDTQALESDLSSVLGLDVSIDHRGSTGTLTITYATLEQLDDLCNRLTRGI

Variants of: B1
Assay: one-hybrid fitness for binding NBS DNA (the Noc-binding site; scaled: cognate 1, non-cognate 0); higher = stronger binding
Conditions: with NBS DNA site
How it was run: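 Caulobacter ParB libraries with four specificity codons randomised were screened by bacterial one-hybrid selection in the E. coli USO strain, using a HIS3 reporter whose site lies 19 bp from the promoter. Selection ran for 48 hours at 37°C on M9 lacking histidine, with 0.1 mM IPTG and 5 mM 3-AT. Plasmids were Illumina-sequenced before and after selection, three replicate libraries were pooled, and variants with under 10 reads were dropped. Fitness is the log change in each variant's read ratio to wild type, rescaled against the cognate and non-cognate sites.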

Variant | one-hybrid fitness for binding NBS DNA
TRYK | ≤ 0.2
DMET | ≤ 0.2
PFSA | ≤ 0.2
KETI | ≤ 0.2
TMKT | ≤ 0.2
FTAV | ≤ 0.2
TYAQ | ≤ 0.2
DFDS | ≤ 0.2
QLMD | ≤ 0.2
QLMR | 0.437
QHMD | ≤ 0.2
QHMR | 0.512
QHMH | ≤ 0.2
QLMP | ≤ 0.2
PNHV | ≤ 0.2
LLMW | ≤ 0.2
LSGP | ≤ 0.2
QVTS | 0.257
QMTR | 0.568
QVTR | 0.38
QITH | ≤ 0.2
QATR | 0.507
QITP | ≤ 0.2
QMTN | ≤ 0.2
QMTP | ≤ 0.2

Variant | one-hybrid fitness for binding NBS DNA
QATP | ≤ 0.2
QITR | 0.417
QATN | ≤ 0.2
QVTD | ≤ 0.2
AEVC | ≤ 0.2
LDTD | ≤ 0.2
DQQR | ≤ 0.2
PSGT | ≤ 0.2
DSIE | ≤ 0.2
WSFT | ≤ 0.2
GPRS | ≤ 0.2
PFKM | ≤ 0.2
QQPY | ≤ 0.2
QHTD | ≤ 0.2
QSTR | 0.531
QKTH | 0.241
QSTP | ≤ 0.2
QTTQ | 0.242
QHTR | 0.527
QKTK | ≤ 0.2
QTTR | 0.794
QSTD | ≤ 0.2
QTTF | ≤ 0.2
QHTH | ≤ 0.2
QKTR | 0.646

Variant | one-hybrid fitness for binding NBS DNA
HRSV | ≤ 0.2
ENSS | ≤ 0.2
DMPS | ≤ 0.2
GDPL | ≤ 0.2
ACNS | ≤ 0.2
TMDS | ≤ 0.2
PAFY | ≤ 0.2
QPEV | ≤ 0.2
IHVS | ≤ 0.2
GGTE | ≤ 0.2
HVRY | ≤ 0.2
DRTR | ≤ 0.2
QLTD | ≤ 0.2
QNTR | 0.223
NRTR | ≤ 0.2
QCTR | 0.637
QPTR | ≤ 0.2
QLTR | 0.487
QRTR | 1.01
QLTN | ≤ 0.2
PNSR | ≤ 0.2
QDFN | ≤ 0.2
VVTR | ≤ 0.2
ASAC | ≤ 0.2
AKMS | ≤ 0.2

Variant | one-hybrid fitness for binding NBS DNA
VYSF | ≤ 0.2
GLYG | ≤ 0.2
HCDP | ≤ 0.2
RLGR | 0.443
RLGH | ≤ 0.2
RLNN | ≤ 0.2
RLWR | 0.248
RLGN | ≤ 0.2
RLPR | ≤ 0.2
RLNR | 0.526
RLDR | ≤ 0.2
RLSC | ≤ 0.2
RLSK | ≤ 0.2
RLYR | 0.385
RLSR | 0.43
PRNP | ≤ 0.2
HRFS | ≤ 0.2
YKLT | ≤ 0.2
CNVC | ≤ 0.2
CNLW | ≤ 0.2
RLQQ | ≤ 0.2
RLLR | 0.32
RLIR | 0.21
RLCR | 0.412
RLHM | ≤ 0.2

Variant | one-hybrid fitness for binding NBS DNA
RLRR | 0.673
RLHR | 0.491
RLCN | ≤ 0.2
RLQY | ≤ 0.2
RLHD | ≤ 0.2
RLQR | 0.43
RLCS | 0.334
HQQG | ≤ 0.2
GCLR | ≤ 0.2
YYLT | ≤ 0.2
TQHV | ≤ 0.2
RMVQ | ≤ 0.2
WTKW | ≤ 0.2
SRPI | ≤ 0.2
QTDF | ≤ 0.2
QRYF | 0.227
QTYF | ≤ 0.2
QRDF | ≤ 0.2
QSRF | 0.265
QRRF | 0.418
QPRF | ≤ 0.2
QTRF | 0.446
QCRF | 0.423
NNNK | ≤ 0.2
WGNT | ≤ 0.2

Variant | one-hybrid fitness for binding NBS DNA
AIMG | ≤ 0.2
NWSC | ≤ 0.2
HMTV | ≤ 0.2
SYSV | ≤ 0.2
RCNA | 0.298
RSDA | ≤ 0.2
RRDA | 0.463
RCDA | ≤ 0.2
RPNA | ≤ 0.2
RRNA | 0.679
VHDS | ≤ 0.2
RQYA | ≤ 0.2
PMCY | ≤ 0.2
RPCR | ≤ 0.2
RICH | ≤ 0.2
RICR | 0.369
RSCH | ≤ 0.2
RHCR | 0.37
RSCN | ≤ 0.2
RSCR | 0.38
RFCR | ≤ 0.2
RCCR | 0.45
RICN | ≤ 0.2
RHCH | ≤ 0.2
RHCP | ≤ 0.2

Variant | one-hybrid fitness for binding NBS DNA
TYVA | ≤ 0.2
SMNL | ≤ 0.2
VKSS | ≤ 0.2
NEES | ≤ 0.2
WCYR | ≤ 0.2
AMGT | ≤ 0.2
RKCH | ≤ 0.2
RKCR | 0.552
RKCD | ≤ 0.2
SQRN | ≤ 0.2
VTPF | ≤ 0.2
LTHI | ≤ 0.2
PWLV | ≤ 0.2
QQKG | 0.437
QQFC | ≤ 0.2
QQNC | 0.265
QQKY | 0.63
QQVG | ≤ 0.2
QQDY | ≤ 0.2
QQYC | ≤ 0.2
QQVC | ≤ 0.2
QQKC | 0.449
QQRC | 0.455
QQVY | ≤ 0.2
QQFG | ≤ 0.2

Variant | one-hybrid fitness for binding NBS DNA
RRWI | 0.2
GLIT | ≤ 0.2
LTTA | ≤ 0.2
AREP | ≤ 0.2
GRTD | ≤ 0.2
PMHT | ≤ 0.2
PPTR | ≤ 0.2
KSNL | ≤ 0.2
THKH | ≤ 0.2
WPSG | ≤ 0.2
GFYT | ≤ 0.2
QQFM | ≤ 0.2
QQYY | ≤ 0.2
QQRY | 0.597
QQKS | 0.714
QQRM | 0.459
QQKN | 0.464
QQFY | ≤ 0.2
QQVS | 0.33
NQKS | ≤ 0.2
QQYM | ≤ 0.2
TWEG | ≤ 0.2
PTGW | ≤ 0.2
RYQK | ≤ 0.2
KVTF | ≤ 0.2

Variant | one-hybrid fitness for binding NBS DNA
WKWG | ≤ 0.2
DWIC | ≤ 0.2
LTTQ | ≤ 0.2
SPPV | ≤ 0.2
QQPK | ≤ 0.2
QQDM | ≤ 0.2
QQRK | 0.499
QQRG | 0.407
QQVM | ≤ 0.2
QQDK | ≤ 0.2
QQAK | ≤ 0.2
QQYK | ≤ 0.2
QQKM | 0.476
QQKK | 0.506
QQYG | ≤ 0.2
QQDG | ≤ 0.2
ASHP | ≤ 0.2
HWMG | ≤ 0.2
ITPE | ≤ 0.2
GQNS | ≤ 0.2
TPEF | ≤ 0.2
IIVG | ≤ 0.2
NNMC | ≤ 0.2
QQKH | 0.657
QQKP | 0.336

Variant | one-hybrid fitness for binding NBS DNA
QQKD | 0.345
SQHR | ≤ 0.2
IDPI | ≤ 0.2
IDCI | ≤ 0.2
QREI | ≤ 0.2
QRRI | 0.43
QSRI | 0.338
QCRI | 0.407
QRYI | 0.254
QPRI | ≤ 0.2
QRGI | 0.37
IDNI | 0.591
QCGI | ≤ 0.2
QSGI | ≤ 0.2
PDRM | ≤ 0.2
MWKT | ≤ 0.2
DTEY | ≤ 0.2
DDNC | ≤ 0.2
PMEV | ≤ 0.2
FFGC | ≤ 0.2
MTER | ≤ 0.2
QTYI | ≤ 0.2
QRDI | ≤ 0.2
QRNI | 0.403
QTDI | ≤ 0.2

Variant | one-hybrid fitness for binding NBS DNA
QTRI | 0.478
QCNI | ≤ 0.2
HLFS | ≤ 0.2
RRGM | 0.237
RRGP | ≤ 0.2
RRGH | 0.44
RRGS | 0.55
RRGD | ≤ 0.2
RRGN | 0.324
PPPL | ≤ 0.2
GQQS | ≤ 0.2
RDPN | ≤ 0.2
DGTL | ≤ 0.2
SCPT | ≤ 0.2
RTKM | 0.303
RTKR | 0.866
RTKG | 0.223
RTVR | 0.416
WTEY | ≤ 0.2
YTWG | ≤ 0.2
PYNR | ≤ 0.2
QMQH | ≤ 0.2
QMQP | ≤ 0.2
QCQS | 0.448
QHQS | 0.394

Variant | one-hybrid fitness for binding NBS DNA
QPQS | ≤ 0.2
QHIS | 0.258
QMQS | 0.394
QHQN | ≤ 0.2
QSQS | 0.36
CTNW | ≤ 0.2
LAHD | ≤ 0.2
LHIV | ≤ 0.2
RTMG | ≤ 0.2
RSMT | 0.305
RTMK | ≤ 0.2
RRMY | 0.338
RRMM | 0.221
RFMT | ≤ 0.2
RCMT | 0.492
RKMT | 0.587
RRMT | 0.776
RKMM | ≤ 0.2
RTMT | 0.491
RPMT | ≤ 0.2
PHSL | ≤ 0.2
GMRS | ≤ 0.2
SYNI | ≤ 0.2
EIAA | ≤ 0.2
WPVG | ≤ 0.2

Variant | one-hybrid fitness for binding NBS DNA
AYDR | ≤ 0.2
PHAW | ≤ 0.2
RMRT | 0.633
RMSG | ≤ 0.2
RMQT | 0.371
RMGF | ≤ 0.2
RMLT | 0.347
RMQP | ≤ 0.2
RMST | 0.483
RMIT | 0.253
RMGT | 0.432
RMGK | ≤ 0.2
RMQD | ≤ 0.2
RMSK | ≤ 0.2
